The values below come from PubChem BioAssay (NCI).

Common to all, as to experiment: NCI-60 one-dose screen, 48 h (100 = growth as untreated, 0 = no growth, -100 = all killed)
Holding throughout (settings): 10 µM

Assay [1] deals with SR leukemia.
Assay [2] has as its system RPMI-8226 leukemia.
In assay [3] the test system is OVCAR-8 ovarian.
Assay [4] concerns OVCAR-5 ovarian.
The subject of assay [5] is OVCAR-4 ovarian.
Assay [6] concerns SK-OV-3 ovarian.
In assay [7] the test system is IGROV1 ovarian.
The subject of assay [8] is OVCAR-3 ovarian.
For assay [9], the system named is HS 578T breast.
For assay [10], the system named is NCI/ADR-RES ovarian.

SMILES strings stand for the structures. Compounds without any hit were thinned out: in the full panel of roughly 83,000, 20% have a hit.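 In brief: 96-well plates, 48 h treatment, single concentration, percent growth endpoint.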 Unmarked numbers belong to inactive results. The source made the active and inactive calls. How the source made its calls: active means growth percent below 10; inactive means the rest.

For `O=C(CN(C1CCCCC1)C1CCCCC1)Nc1ccc(S(=O)(=O)c2ccc(NC(=O)CN(C3CCCCC3)C3CCCCC3)cc2)cc1`, the growth in [1] was -51.4% (active); in assay [2], -66.9% (active); in [3], 3.23% (active); in [4] it was -54.8% (active); in assay [5] it was -72.6% (active); in assay [6], 76.6%. For the same molecule, the growth in [7] is -52.3% (active); in assay [8], -85.2% (active); in assay [9] it was 33.9%; in assay [10] it was 4.04% (active).
For `COc1cccc(C2C(C#N)=C(N)Oc3cc(N)ccc32)c1` (stereo not given), the growth in [1] is 14.4%; in [2], 19.6%; in assay [3] it was 30.7%; in assay [4] it was 40.6%; in assay [5] it was 43.8%; in assay [6] it was 48.9%. Besides, the growth in assay [7] is 32.4%; in assay [8], -26.5% (active); in [9] it was 22.1%; in assay [10] it was -7.69% (active).
Consider `CC(C)(C)c1ccc(S(=O)(=O)N[C@H]2CC[C@H]3[C@@H]4CCc5cc(OS(=O)(=O)O)ccc5[C@H]4CC[C@]23C)cc1`, for which the growth in [1] is 20.7%; in [2] it was 34.1%; in [3], 52.1%; in assay [4], 87.3%; in [5], 53.4%; in assay [6], 82.1%. Further, the growth in [7] is 41.4%; in assay [8], 34.1%; in assay [9], 66.5%; in assay [10] it was 47.3%.
With `CC(CN(C)C)Oc1ccc(OC(C)CN(C)C)c2c1C(=O)c1ccccc1C2=O` (stereo not given), the growth in assay [1] is 20.7%; in assay [2], 41.4%; in assay [3], 30.1%; in assay [4], 63.6%; in assay [5], 72%; in assay [6] it was 45.1%. For the same molecule, the growth was 37.3% in assay [7], 55% in assay [8], 70% in [9] and 94.5% in assay [10].
Turning to `COc1ccc(CCN2CCC(Nc3nc4ccccc4n3Cc3ccc(F)cc3)CC2)cc1`, the growth in assay [1] is -54.6% (active); in [2], -20.2% (active); in [3] it was -40.4% (active); in [4] it was 34.5%; in assay [5] it was 22.4%; in [6], 44%. Further, the growth is 41.2% in [7], 28.3% in [8], -40.2% (active) in [9] and 37.7% in assay [10].
Turning to `C(=N\Nc1ncnc2sc3c(c12)CCNC3)/c1cccc2ccccc12`, the growth in assay [1] was 22%; in assay [2], -30.1% (active); in assay [3] it was 58.2%; in assay [4], 89.8%; in [5], 42.7%; in assay [6], 103%. In addition, the growth is 89.9% in [7], 113% in assay [8], 96.8% in [9] and 75.4% in assay [10].
For `COc1cc(-c2nn(-c3ccc(NC(=O)NCCNS(=O)(=O)c4ccc(F)cc4)cc3)cc2-c2ccncc2)ccc1Cl`, the growth in assay [1] is 1.26% (active); in assay [2] it was -21.6% (active); in [3] it was 9.18% (active); in [4], 27.1%; in assay [5], 41.8%; in [6] it was 18.1%. Also, the growth in [7] is 27.3%; in assay [8], 7.55% (active); in assay [9], 21.6%; in assay [10], 79.2%.
Take `CN(C)CCOc1ccccc1NC1=C(Cl)C(=O)C(Nc2ccccc2OCCN(C)C)=C(Cl)C1=O`: the growth in [1] was 19%; in [2], 82.7%; in [3], 26.6%; in assay [4], 109%; in [5], -99% (active); in assay [6] it was 119%. Moreover, the growth in [7] was 10.5%; in [8], -96% (active); in [9], 98.4%; in assay [10] it was 92.8%.
Regarding `CC(C)(C)c1ccc(S(=O)(=O)N[C@H]2CC[C@H]3[C@@H]4CCc5cc(O)c([N+](=O)[O-])cc5[C@H]4CC[C@]23C)cc1`, the growth was 63.5% in assay [1]; 67.3% in assay [2]; 59.6% in assay [3]; 95.9% in [4]; 10.3% in [5]; 47.7% in [6]. The growth was 78.1% in assay [7], 53.7% in assay [8], 61.6% in [9] and 69.1% in assay [10].
In the case of `CS(=O)(=O)c1nccc(-c2c(-c3cccc(OCCN4CCOCC4)c3)nc3sccn23)n1`, the growth in [1] is 78.3%; in assay [2], 47.8%; in [3] it was 92.1%; in assay [4], 96.6%; in [5], 76.8%; in assay [6], 84.9%. In addition, the growth was 80.2% in assay [7], 94.8% in assay [8], 88.7% in [9] and 93.3% in assay [10].
For `CNS(=O)(=O)Oc1ccc(-c2ccc3occc3c2)cc1`, the growth was 111% in assay [1]; 109% in assay [2]; 99.5% in assay [3]; 88.8% in assay [4]; 98.4% in [5]; 111% in assay [6]. For the same molecule, the growth in assay [7] is 99.8%; in assay [8], 107%; in assay [9] it was 110%; in assay [10], 102%.
In the case of `O=C1/C(=C/c2ccc3c(c2)OCO3)SC(=S)N1C1c2ccccc2Oc2ccccc21`, the growth in assay [1] is 84.1%; in [2], 106%; in assay [3], 98.9%; in assay [4], 96.5%; in assay [5], 102%; in assay [6] it was 107%. In addition, the growth was 90.6% in assay [7], 98.1% in assay [8], 90.9% in [9] and 95.4% in assay [10].
`N#Cc1ccc(C(=O)CSc2nccc(Nc3ccc(C(=O)O)cc3)n2)cc1`: the growth in [1] is 106%; in [2] it was 108%; in [3], 106%; in [4] it was 102%; in assay [5] it was 115%; in [6], 106%. Moreover, the growth is 102% in assay [7], 110% in assay [8], 98.7% in assay [9] and 108% in [10].
